The results in this text go back to ChEMBL document CHEMBL2218924, “A broad activity screen in support of a chemogenomic map for kinase signalling research and drug discovery” (Biochem J, 2013).

The target of assay [1] is Tyrosine-protein kinase SYK (Homo sapiens) (UniProt P43405). As to conditions: at 10 µM.
For assay [2], the target named is T1, Mitogen-activated protein kinase kinase kinase 7 (Homo sapiens) (UniProt O43318).
T1 sequence (whole entry): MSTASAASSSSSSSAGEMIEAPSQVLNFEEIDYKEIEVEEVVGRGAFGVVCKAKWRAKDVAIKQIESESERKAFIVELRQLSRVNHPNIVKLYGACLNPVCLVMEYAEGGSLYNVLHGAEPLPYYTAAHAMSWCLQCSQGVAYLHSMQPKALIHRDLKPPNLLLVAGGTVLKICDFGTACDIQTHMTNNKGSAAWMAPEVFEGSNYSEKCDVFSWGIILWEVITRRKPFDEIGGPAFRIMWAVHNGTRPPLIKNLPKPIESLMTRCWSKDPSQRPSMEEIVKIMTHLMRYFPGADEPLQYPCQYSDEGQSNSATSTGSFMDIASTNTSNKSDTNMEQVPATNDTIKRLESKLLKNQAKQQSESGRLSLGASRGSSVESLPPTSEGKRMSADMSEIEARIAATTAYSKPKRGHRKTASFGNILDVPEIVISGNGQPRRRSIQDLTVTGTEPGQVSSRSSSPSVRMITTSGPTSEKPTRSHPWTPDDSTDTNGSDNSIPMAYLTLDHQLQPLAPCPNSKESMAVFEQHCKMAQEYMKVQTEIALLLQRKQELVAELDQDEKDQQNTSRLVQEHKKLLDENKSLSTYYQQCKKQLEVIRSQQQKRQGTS
As to conditions: at 1 µM.

For assay [3], the target named is T1, Mitogen-activated protein kinase kinase kinase 7 (Homo sapiens). The conditions noted are these: at 10 µM.
In assay [4] the target is T2, Serine/threonine-protein kinase TAO1 (Homo sapiens) (UniProt Q7L7X3).
T2 sequence (whole entry): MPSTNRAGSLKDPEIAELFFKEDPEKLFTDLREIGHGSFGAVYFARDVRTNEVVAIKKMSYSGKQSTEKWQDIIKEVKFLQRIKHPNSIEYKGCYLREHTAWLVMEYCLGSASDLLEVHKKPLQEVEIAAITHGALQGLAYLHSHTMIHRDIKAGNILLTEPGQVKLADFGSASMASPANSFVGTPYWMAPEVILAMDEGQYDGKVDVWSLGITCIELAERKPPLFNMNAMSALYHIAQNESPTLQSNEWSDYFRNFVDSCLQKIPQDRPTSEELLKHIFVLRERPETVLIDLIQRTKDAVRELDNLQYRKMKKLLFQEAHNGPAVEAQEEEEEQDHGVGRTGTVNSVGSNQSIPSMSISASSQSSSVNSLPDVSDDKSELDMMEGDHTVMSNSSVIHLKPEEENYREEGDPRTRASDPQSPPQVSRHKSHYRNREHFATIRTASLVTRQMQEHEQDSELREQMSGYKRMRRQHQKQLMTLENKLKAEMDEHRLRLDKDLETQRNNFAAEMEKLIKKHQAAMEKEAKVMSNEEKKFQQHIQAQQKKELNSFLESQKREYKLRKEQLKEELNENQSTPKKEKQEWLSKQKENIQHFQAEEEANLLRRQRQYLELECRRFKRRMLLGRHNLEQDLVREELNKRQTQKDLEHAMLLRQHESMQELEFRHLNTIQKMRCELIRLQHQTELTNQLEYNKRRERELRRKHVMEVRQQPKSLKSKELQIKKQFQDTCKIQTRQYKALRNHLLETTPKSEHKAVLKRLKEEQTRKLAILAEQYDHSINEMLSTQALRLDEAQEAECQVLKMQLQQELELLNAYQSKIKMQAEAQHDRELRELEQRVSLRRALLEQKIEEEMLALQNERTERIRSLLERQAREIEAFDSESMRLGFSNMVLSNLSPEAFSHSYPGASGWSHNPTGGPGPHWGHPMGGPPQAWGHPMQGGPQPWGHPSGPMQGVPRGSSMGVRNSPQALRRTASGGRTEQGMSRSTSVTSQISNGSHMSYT
As to conditions: at 1 µM.

The target in assay [5] is T2, Serine/threonine-protein kinase TAO1 (Homo sapiens). The conditions noted are these: at 10 µM.
Assay [6] addresses T3, Serine/threonine-protein kinase TAO2 (Homo sapiens) (UniProt Q9UL54).
T3 sequence (whole entry): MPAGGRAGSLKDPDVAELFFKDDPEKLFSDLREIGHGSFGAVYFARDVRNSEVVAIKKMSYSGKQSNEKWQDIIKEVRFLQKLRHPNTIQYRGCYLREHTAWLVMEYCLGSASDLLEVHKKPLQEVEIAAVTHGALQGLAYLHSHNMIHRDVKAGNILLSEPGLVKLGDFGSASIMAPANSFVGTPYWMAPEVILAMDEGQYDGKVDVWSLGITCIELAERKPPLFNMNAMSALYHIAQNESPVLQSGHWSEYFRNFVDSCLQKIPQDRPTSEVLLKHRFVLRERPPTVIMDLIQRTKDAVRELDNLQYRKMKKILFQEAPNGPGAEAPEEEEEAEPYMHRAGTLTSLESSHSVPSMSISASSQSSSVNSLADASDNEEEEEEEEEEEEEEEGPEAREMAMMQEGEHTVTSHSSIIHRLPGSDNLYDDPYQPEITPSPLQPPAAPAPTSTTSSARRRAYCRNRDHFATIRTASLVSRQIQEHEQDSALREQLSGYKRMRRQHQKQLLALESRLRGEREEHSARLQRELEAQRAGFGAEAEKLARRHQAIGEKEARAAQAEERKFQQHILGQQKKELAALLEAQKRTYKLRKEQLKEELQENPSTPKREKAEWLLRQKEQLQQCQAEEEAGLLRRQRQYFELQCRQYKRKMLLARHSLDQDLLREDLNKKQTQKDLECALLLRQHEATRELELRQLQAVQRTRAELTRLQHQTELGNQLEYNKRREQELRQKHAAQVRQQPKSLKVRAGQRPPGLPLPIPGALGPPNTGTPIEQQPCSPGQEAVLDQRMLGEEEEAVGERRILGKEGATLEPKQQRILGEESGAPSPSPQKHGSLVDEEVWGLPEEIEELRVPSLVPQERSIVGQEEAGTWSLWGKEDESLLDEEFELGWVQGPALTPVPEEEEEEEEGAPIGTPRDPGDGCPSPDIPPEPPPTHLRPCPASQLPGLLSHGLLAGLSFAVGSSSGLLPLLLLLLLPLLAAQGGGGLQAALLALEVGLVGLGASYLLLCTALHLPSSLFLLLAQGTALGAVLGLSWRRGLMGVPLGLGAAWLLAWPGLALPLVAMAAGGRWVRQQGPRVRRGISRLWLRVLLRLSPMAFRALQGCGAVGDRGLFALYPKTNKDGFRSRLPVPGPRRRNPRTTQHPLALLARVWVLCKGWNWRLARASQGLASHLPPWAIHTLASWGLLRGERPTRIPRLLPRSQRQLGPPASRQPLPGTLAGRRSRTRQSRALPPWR
As to conditions: at 1 µM.

The target in assay [7] is T3, Serine/threonine-protein kinase TAO2 (Homo sapiens). As to conditions: at 10 µM.
Assay [8] deals with T4, Serine/threonine-protein kinase TAO3 (Homo sapiens) (UniProt Q9H2K8).
T4 sequence (whole entry): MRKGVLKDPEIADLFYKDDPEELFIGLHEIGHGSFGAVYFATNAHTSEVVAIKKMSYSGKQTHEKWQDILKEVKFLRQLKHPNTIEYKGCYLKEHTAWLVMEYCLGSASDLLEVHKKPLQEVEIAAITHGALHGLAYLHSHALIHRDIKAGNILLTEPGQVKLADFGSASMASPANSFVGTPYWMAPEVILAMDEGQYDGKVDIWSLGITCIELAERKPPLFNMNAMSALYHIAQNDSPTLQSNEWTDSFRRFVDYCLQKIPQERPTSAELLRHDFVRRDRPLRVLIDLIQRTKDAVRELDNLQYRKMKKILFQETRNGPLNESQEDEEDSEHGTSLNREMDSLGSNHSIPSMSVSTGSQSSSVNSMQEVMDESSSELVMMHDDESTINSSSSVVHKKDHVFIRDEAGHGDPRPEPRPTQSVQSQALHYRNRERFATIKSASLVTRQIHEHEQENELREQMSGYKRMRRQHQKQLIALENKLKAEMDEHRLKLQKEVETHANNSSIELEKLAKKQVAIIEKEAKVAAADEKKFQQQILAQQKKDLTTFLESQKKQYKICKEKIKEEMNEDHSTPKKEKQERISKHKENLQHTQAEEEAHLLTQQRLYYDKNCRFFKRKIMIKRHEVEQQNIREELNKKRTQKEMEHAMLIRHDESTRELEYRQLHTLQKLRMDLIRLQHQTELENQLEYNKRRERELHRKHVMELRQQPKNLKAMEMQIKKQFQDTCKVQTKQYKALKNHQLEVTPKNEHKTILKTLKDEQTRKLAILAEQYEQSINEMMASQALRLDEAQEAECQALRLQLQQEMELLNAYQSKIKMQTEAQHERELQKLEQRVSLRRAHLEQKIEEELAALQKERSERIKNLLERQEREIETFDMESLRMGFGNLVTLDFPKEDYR
The conditions noted are these: at 1 µM.

The target of assay [9] is T4, Serine/threonine-protein kinase TAO3 (Homo sapiens). The conditions noted are these: at 10 µM.

Consider `Nc1cccc(-c2cc3c(Oc4cccc(O)c4)ncnc3[nH]2)c1`, for which the residual activity in [1] worked out at 3%; in assay [2], 48%; in assay [3], 8%; in assay [4], 82%; in [5], 39%; in assay [6], 78%. For the same compound, the residual activity in assay [7] came to 26%; in [8] it was 84%; in assay [9], 37%.
